# Source: PubChem BioAssay
# Pf Dd2 growth – inhibitors of Plasmodium falciparum Dd2 growth | P. falciparum Dd2 growth, SYBR Green, 72 h | Potency, µM (doses to about 28.9 µM), inactives show at the highest dose activity, negative = inhibition, usual class: inhibitors | 4.3% of 120,000 active | AID 1347417; active = well fitted inhibition curve with a large enough effect;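 note: plate controls were DMSO vehicle for no effect and reference drug for full effect; nearly all actives have a fitted effect of over 65% in size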
#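 Infected erythrocytes (Dd2, 0.3% parasitemia, 2.5% hematocrit final) are added to compound in RPMI-1640/Albumax II medium, grown 72 h at 37C in low oxygen, then lysed with saponin/Triton-X containing SYBR Green and read by fluorescence.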
# The depositor's hits bear a star; i = inactive; [ ] = dose if it differs, or a comment. Many of the other results were omitted from the sample, so hits are more common in it than they were. Potency is the fitted concentration of half-maximal effect.
SMILES,Pf Dd2 growth
CCCCCN1C(C(=O)c2ccccc2)=C(NC(C)=O)c2ccccc2S1(=O)=O,24%
COc1cc(OC)cc(C(=O)Nc2ccc3c(c2)n(C)c(=O)c(=O)n3C)c1,24%
Cc1ccc(NC(=O)C2CCCN(S(=O)(=O)c3ccc(F)cc3)C2)cc1 (stereo unspecified),i
CCOCC(=O)N1CCC(N2C(=O)C3(CCCC3)C2c2ccccc2)CC1 (stereo unspecified),-5%
Cc1ncccc1C(=O)N1CC(=O)N(C2CCCCC2)CC(OCc2ccccc2)C1 (stereo unspecified),-5%
C[S+](=O)([O-])N1CC2(CCCN2CC2CCCCC2)Cc2ccccc21 (stereo unspecified),8.9µM*
Cc1nc2c(c(-c3ccc(Cl)cc3)n1)CN(C(=O)c1ccccc1)CC2,-7%
CC(C)Cc1ccc(CN2CCC3(Cc4ccccc4CNC3=O)C2)cc1 (stereo unspecified),13µM*
CCC(=O)N(C1CCOCC1)C1CCN(S(=O)(=O)c2c(C)nn(C)c2C)CC1,i
O=C(c1coc(COc2ccc(F)cc2)n1)N1CCC(c2ccc(F)cc2)C1 (stereo unspecified),-3%
CC1CCN(c2ccc(NC(=O)c3cccc(Cl)c3)cc2C(=O)O)CC1,3%
CCCCc1cn([C@@H]2CN[C@H](C(=O)O)C2)nn1,-5%
CC(C)(C)OC(=O)N1CCC(c2c(C(=O)NCc3ccccn3)cnn2-c2ccccc2Cl)CC1,i
C#CCNC(=O)C[C@@H]1C[C@@H](C(C)C)[C@H](CNS(=O)(=O)c2cccc(C#N)c2)C=C1C,11µM*
C[C@@H](NC(=O)N1CCC2(CCC(=O)N(CCO)C2)CC1)c1ccccc1,-6%
COc1ccc(C)cc1NC(=O)c1oc2ccc(S(=O)(=O)N3CCOCC3)cc2c1C,33%
c1ccc(CCn2cnc3cccnc32)cc1,1%[44.1 µM]
c1ccc(CN2CCC[C@H]2c2nc(-c3ccnc(N4CCOCC4)c3)no2)cc1,13µM*
CCCS(=O)(=O)NC[C@H]1C[C@@H]2CCN1C[C@@H]2c1cc(-c2ccccc2Br)nc(C)n1,i
COc1ccccc1CN1CCc2nc(C(=O)Nc3ccc(Cl)cc3)oc2CC1,-4%[44.1 µM]
Cc1ncsc1CCC(=O)N1C[C@@H](c2ccccc2)[C@@H]2[C@H]1C1CCN2CC1,2%
COc1ncccc1-c1nccc2c(=O)cc(N3CCOCC3)oc12,i
O=C1N(Cc2ccccc2)c2ccccc2C12CCN(Cc1ccccc1)C2 (stereo unspecified),-10%
CCN(CC)C(=O)N1CCC(N2CC(OCCOC)C23CCCCC3)CC1 (stereo unspecified),i
COc1ccccc1NC(=O)N1CCCC1c1nncn1-c1ccccc1 (stereo unspecified),i
SMILES,Pf Dd2 growth
CN1Cc2ncnc(N3CCN(Cc4ccccc4)CC3)c2CN(c2ccc([N+](=O)[O-])cc2)C1=O,i
COc1ccc(-c2cc([C@H]3CN4CC[C@H]3C[C@@H]4CNS(=O)(=O)c3ccc(Cl)cc3)n(C)n2)cc1OC,0.63µM*
CCc1ccc(N(CC)C(=O)c2sc3nc4n(c(=O)c3c2C)CCCC4)cc1,11µM*
CC(C)n1cnnc1CC1CCCN(C(=O)c2n[nH]c3ccccc23)C1 (stereo unspecified),-3%
Cc1oc(C(O)c2ccccc2F)nc1C(=O)Nc1ccc(N2CCOCC2)cc1 (stereo unspecified),-24%[44.1 µM]
O=C(Cn1nc2n(c1=O)CCCC2)Nc1cccc(F)c1,i
COc1cccc(N2C(=O)NC(=NC3CCCC3)C23CCCN(Cc2ccsc2)C3)c1 (stereo unspecified),8.9µM*
CCCN(CC1CCOC1)C(=O)c1c(F)cccc1F (stereo unspecified),54%[5.79 µM]
CCS(=O)(=O)N1CCCN(C)c2ccccc21,-19%
O=C(NC1CCC1)c1ccc2c(c1)C1(CCN(CC3CC3)C1)CN2Cc1ccccc1 (stereo unspecified),14µM*
O=C(Cc1c[nH]c2ncc(-c3cccnc3)cc12)NCCc1ccccc1,i
O[C@H]1[C@H](NCC2CCCC2)[C@@H](c2ccccc2)C[C@H]1O,1.8µM*
Cc1ccc(S(=O)(=O)c2cn(Cc3ccccc3)c3cc(N4CCCC4)c(F)cc3c2=O)cc1,6.3µM*
O=C(Nc1cccc(C(F)(F)F)c1)c1nc2c(o1)CCN(Cc1cccs1)CC2,i
COc1cc2c(cc1OCc1ccccc1)NC(=O)C21CCN(Cc2ccccc2)CC1,-4%[44.1 µM]
Cc1ccc(N2CCN(c3cc(C)nc4c(-c5ccc(Cl)cc5)c(C)nn34)CC2C)cc1 (stereo unspecified),i
CCC(CC)C(=O)NC[C@@H]1C=C(C)[C@H](Cc2nc3ccc(C(=O)OC)cc3[nH]2)C[C@H]1C(C)C,-1%
Cc1cc(C)cc(OCC(=O)c2ccc3c(c2)N(CC(=O)NCc2ccccc2)C(=O)CO3)c1,i
COCC1CN(C2CCC2)CC12CCN(C(=O)C1CC=CC1)CC2 (stereo unspecified),i
COc1ccccc1N1CCN(C(=O)c2cc3c(s2)-c2ccccc2OC3)CC1,28%
CC(=O)C1=C(c2ccc(C)cc2)N(C(C)=O)n2c(nnc2-c2ccccc2)S1,7.9µM*
CN1CCN(C(=O)Cc2c[nH]c3ncc(-c4ccc(F)c(Cl)c4)cc23)CC1,11µM*
O=C(NCc1ccnc2[nH]ccc12)C1CCCC1,5%[44.1 µM]
COCCN[C@H]1[C@@H]2OC[C@@H](O2)[C@@H](NCc2ccccn2)[C@@H]1O,-6%[44.1 µM]
CCCN1CCN(C(=O)c2cc(CN(C)Cc3ccccc3)on2)CC1,-14%
SMILES,Pf Dd2 growth
O=C1Nc2ccccc2CC12CCN2Cc1ccc(C(F)(F)F)cc1 (stereo unspecified),i
CCNC(=O)CCc1c(C)nn(-c2ccccc2)c1Oc1ccc(F)cc1F,-4%
C=CCN(C)C[C@H]1CN2CC[C@H]1C[C@@H]2CNC(=O)Nc1ccccc1,-17%[44.1 µM]
Cn1cc(CN2C[C@H](C(=O)Nc3ccncn3)C[C@@H]2c2cccc(C(F)(F)F)c2)cn1,-26%[44.1 µM]
Cc1ccccc1Nc1c(-c2ccc(N3CCOCC3)cc2)nc2cccc(C)n12,10µM*
CN(CCc1ccccc1)C(=O)c1cc2c(s1)CCN(C(=O)c1ccc(Cl)cc1)C2,-2%
c1ccc(-c2ccc3ncc(Nc4cnccn4)n3n2)cc1,i
C[S+](=O)([O-])N1Cc2ccccc2CC2(CCN(CC3CCCCC3)CC2)C1,-21%
CN(C)[C@H]1CCN(C(=O)c2ccccc2-n2cncn2)C[C@H]1CCC(=O)O,-13%
COc1cccc([S+](=O)([O-])N2CCC3(CC2)NC(=O)c2ccccc2O3)c1,i
c1cc(-c2noc([C@@H]3CCCN3C3CCC3)n2)cc(N2CCOCC2)n1,i
COCC(=O)NC[C@@H]1C=C(C)[C@H](Cc2nc3ccccc3[nH]2)C[C@H]1C(C)C,i
O=C(Nc1c(C(=O)N2CCN(c3ccccc3)CC2)oc2ccccc12)c1ccccc1F,17%
COc1ccc(-c2cc([C@H]3CN4CC[C@H]3C[C@@H]4CNS(=O)(=O)c3ccc(NC(C)=O)cc3)n(C)n2)cc1,i
Cc1ccc(C)c(NC(=O)Cn2c(-c3ccc(F)cc3)nc(C)cc2=O)c1,i
